# In the supplement of paper PMC8047044:
# Counter-ions that a name gives are not always drawn.
# Tested on: Neuro-2a
# Assay: neurite formation score, plate-normalized to DMSO control mean 5.04 (score (0-8 scale)); higher = more or longer neurites
# Conditions: 1 µM
# Protocol: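 Neuro-2a mouse neuroblastoma cells in PLL-coated 96-well plates were pre-treated for 1 h in DMEM(+) with each kinase inhibitor at 1 µM, then switched to serum-free DMEM(-) with inhibitor to induce neurite outgrowth and fixed about 2-3 h later. Three blinded observers scored neurite formation from 0 (no neurites) to 8 (long neurites on almost all cells).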
row,Structure (SMILES),neurite formation score
1,CC(C)[C@H](CO)Nc1nc(Nc2cccc(Cl)c2)c2ncn(C(C)C)c2n1 [Purvalanol A],3.54
2,COc1cc(Nc2ncc(F)c(Nc3ccc4c(n3)NC(=O)C(C)(C)O4)n2)cc(OC)c1OC,5.63
3,O=c1sn(-c2cccc3ccccc23)c(=O)n1Cc1ccccc1 [Tideglusib],4.21
4,CC(C)c1cc(CNc2nc(Nc3cc(C4CC4)[nH]n3)cc(N3CCN(C)CC3)n2)on1,0.692
5,O=C1Nc2ccc(I)cc2/C1=C/c1cc(Br)c(O)c(Br)c1,3.29
6,COc1ccc(-c2ccc3c(N4CCOC[C@@H]4C)nc(N4CCOC[C@@H]4C)nc3n2)cc1CO,4.57
7,C=CC(=O)Nc1cccc(Nc2nc(Nc3ccc(N4CCN(C(C)=O)CC4)cc3OC)ncc2C(F)(F)F)c1,4.24
8,O=c1oc2c(O)c(O)cc3c(=O)oc4c(O)c(O)cc1c4c23 [Ellagic acid],4.47
9,O=c1cc(N2CCOCC2)oc2c(-c3cccc4c3sc3ccccc34)cccc12,2.9
10,O=C1NC(=O)/C(=C/c2ccc3nccc(-c4ccncc4)c3c2)S1,4.14
11,O=[N+]([O-])c1ccc(Nc2nc(N3CCOCC3)nc(N3CCOCC3)n2)cc1,4.21
12,Cc1cc(NC(=O)c2cccc(NC(=O)/C=C/CN(C)C)c2)ccc1Nc1nccc(-c2cccnc2)n1,5.36
13,Cc1ccccc1-n1c(Cn2nc(-c3cccc(O)c3)c3c(N)ncnc32)nc2cccc(C)c2c1=O,4.88
14,Cn1cc(C2=C(c3cn(CCCSC(=N)N)c4ccccc34)C(=O)NC2=O)c2ccccc21 [Ro 31-8220 Mesylate],4.54
15,Cn1cc(-c2[nH]c3cc(NC(=O)[C@H](N)C4CCCCC4)cc4c3c2C=NNC4=O)cn1,3.63
16,CCCNC(=O)Nc1ccc(Oc2ncnc3cc(OC)c(OC)cc23)cc1Cl,5.57
17,Cc1[nH]nc2ccc(-c3cncc(OC[C@@H](N)Cc4ccccc4)c3)cc12,4.63
18,COc1cc(N2CCC(N)CC2)ccc1Nc1ncc(Cl)c(-c2c[nH]c3ccccc23)n1,4.63
19,Cc1cc(Nc2cc(N3CCN(C)CC3)nc(/C=C/c3ccccc3)n2)n[nH]1,3.02
20,CNC(=O)c1ccccc1Nc1nc(Nc2ccc(N3CCOCC3)cc2OC)ncc1Cl,4.29
21,COc1cc(Nc2ncc(F)c(Nc3ccc4c(n3)NC(=O)C(C)(C)O4)n2)cc(OC)c1OC [R406 (free base)],3.9
22,CNc1nc(-c2ccc3c(N)n[nH]c3c2)cc(N2C[C@@H](C(=O)NC3CCCCC3)CC[C@H]2C)n1,4.88
23,CC(C)(C)Cn1c(N)nc2ccc(-c3[nH]c(C(C)(C)C)nc3-c3ccc(F)cc3)nc21,4.57
24,COc1cc2/c(=N/c3ccc(Br)cc3F)nc[nH]c2cc1OCC1CCN(C)CC1 [Vandetanib (ZD6474)],4.8
25,"Cc1cc(Nc2cc(N3CCN(C)CC3)nc(Sc3ccc(NC(=O)C4CC4)cc3)n2)n[nH]1 [VX-680 (MK-0457,Tozasertib)]",5.02
